# PubChem BioAssay AID720504 (National Center for Advancing Translational Sciences (NCATS), 2013)
# The whole screen tested about 360,000 compounds, of which about 10,000 (2.8%) were called active. About 4% were inconclusive and are not listed. Calls come from the whole dose curve; as a rule, active = well fitted inhibition curve with a large enough effect; inconclusive = small, poorly fitted or top-dose-only effect; inactive = flat fitted curve, though single readings scatter. Shown is part of a subset that was picked to be rich in actives.
# Target: Serine/threonine-protein kinase PLK1 (Homo sapiens) (UniProt P53350)
# Sequence (P53350 whole entry, looked up, the tested form may be a part): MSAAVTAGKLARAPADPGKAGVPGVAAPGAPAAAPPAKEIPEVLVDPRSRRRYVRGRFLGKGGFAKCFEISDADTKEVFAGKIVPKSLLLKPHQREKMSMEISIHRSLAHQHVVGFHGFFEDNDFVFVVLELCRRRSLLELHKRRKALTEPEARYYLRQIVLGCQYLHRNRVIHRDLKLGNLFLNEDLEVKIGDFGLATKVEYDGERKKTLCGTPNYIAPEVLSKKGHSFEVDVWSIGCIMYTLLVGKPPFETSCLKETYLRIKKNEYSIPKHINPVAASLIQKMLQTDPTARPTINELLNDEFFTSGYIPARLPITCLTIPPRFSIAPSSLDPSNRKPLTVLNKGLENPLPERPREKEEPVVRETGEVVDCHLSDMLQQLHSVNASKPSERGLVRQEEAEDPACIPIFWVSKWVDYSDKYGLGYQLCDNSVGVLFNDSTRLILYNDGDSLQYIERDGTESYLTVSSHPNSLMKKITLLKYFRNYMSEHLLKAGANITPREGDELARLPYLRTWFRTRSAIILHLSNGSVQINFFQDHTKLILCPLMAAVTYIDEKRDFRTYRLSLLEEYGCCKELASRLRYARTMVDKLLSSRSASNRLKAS
# Test: qHTS for Inhibitors of PLK1-PDB (polo-like kinase 1 - polo-box domain): Primary Screen; note: nearly all actives have a fitted effect of over 65% in size; for max response, negative = inhibition: series mostly up to about 57 µM
# Details: Plk1 PBD binding of FITC phosphopeptide, fluorescence polarization
# Text: The polo-like kinase 1 (Plk1) is a member of a conserved subfamily of serine / threonine protein kinases that plays a pivotal roles in cell proliferation. It has a C-terminal non-catalytic region called the polo-box domain (PBD) that plays a crucial role in the subcellular localization of the Plk1. […] Furthermore, depletion of the overexpressed Plk1 by RNAi efficiently induces apoptotic cell death in cancer and reduces tumor growth in mouse xenograft models. Thus, targeting Plk1 is an appealing strategy for anti-cancer therapy. Therefore, this project aimed to screen the Molecular Libraries Small Molecule Repository (MLSMR) using a novel approach to find inhibitors that target the Plk1 PBD instead of the conventional N-terminal catalytic domain. This project employed a fluorescence polarization (FP) assay using a FITC-conjugated phospho-9-mer (p-9-mer) peptide and purified human Plk1 PBD protein. The identified small molecule inhibitors of Plk1 PBD can then further be developed into useful tools for biomedical and clinical research that complements or replaces current relevant disease therapy. NIH Chemical Genomics Center [NCGC] NIH Molecular Libraries Probe Centers Network [MLPCN] MLPCN Grant: MH100728 Assay Submitter (PI): Kyung Lee, NCI
# Four microliter of 25 nM FITC-p-9-mer + 60 nM Plk1 PBD in buffer solution (final concentrations 25 nM and 60 nM respectively) or 4 uL of 25 nM FITC-p-9-mer (final concentration 25 nM) in buffer will be dispensed into a 1,536 Greiner medium-binding black solid plate. Small molecules at final concentrations of 18 nM to 57 uM and positive control phospho-9-mer (sequence: Ac-PPLHSpTAI-NH2) at final concentrations 26 nM to 57 uM and phospho-13-mer (sequence: Ac-[…]pTAI-NH2) at final concentrations of 1 nM to 2.3 uM will be pin-transferred (23 nL) to the plate via a Kalypsys pin-tool robotics equipped with a 1,536-pin array. The reaction plate will be centrifuged for 1 min at 1000 rpm and incubated at room temperature for 10 min. The FITC fluorescence signals will be read using the PerkinElmer ViewLux plate reader at 480 / 20 nm excitation and 540 / 20 nm S and P polarization emission wavelengths. Reagent bottles will be kept submerged into 4 °C recirculating chiller bath and all liquid lines will be covered with aluminum foil to minimize degradation. Library plates will be screened starting from the lowest to the highest concentrations to minimize compound carryover. Vehicle only plates, with DMSO being pin-transferred instead of compound solutions, will be included regularly throughout the screen to record any systematic shifts in assay signal.
# % is set by controls: 0 for no effect and ±100 for the full control effect; potency is the fitted concentration of half-maximal effect.
Structure (SMILES),Potency,"max response, negative = inhibition"
CCN(CC)C(=O)Oc1ccc(NC(=O)N2CCOCC2)cc1,–,-7.81% (inactive)
COc1ccc(-c2nn(CCC#N)cc2C(=O)O)cc1,–,-2.51% (inactive)
CCOP(=O)(OCC)C(NC(=O)c1ccc(OC)cc1)C(Cl)(Cl)Cl (configuration not stated),–,1.87% (inactive)
O=c1c2ccccc2nc(CBr)n1-c1ccc(Cl)cc1,–,-5.73% (inactive)
C[C@H]1CN([C@@H](C)CO)C(=O)CCCn2nncc2CO[C@H]1CN(C)C(=O)Oc1ccccc1,–,-3.55% (inactive)
CC(=O)c1ccc(OC(NC(=O)Cc2ccccc2)C(Cl)(Cl)Cl)cc1 (configuration not stated),13.4 µM (active),–
C=CC12CN(C)[C@@H]3C4CO[C@H](C[C@H]41)[C@]1(C(=O)Nc4ccccc41)[C@@H]32 (some centres not stated),–,-7.71% (inactive)
O=c1[nH]c(O)c(C=Nc2cc(F)cc(F)c2)c(=O)[nH]1,–,-3.46% (inactive)
O=C1NC(=O)N(CCc2ccc(F)cc2)C(=O)/C1=C/C=C/c1ccccc1,0.532 µM (active),–
CCOC(=O)C1SC2(C(F)(F)C(F)F)CC1(O)c1c(c(OC)c3occc3c1OC)O2 (configuration not stated),–,0.906% (inactive)
CC(=O)Cc1ccc(OC(C)C)cc1,–,1.86% (inactive)
CCN(CC)C(=O)c1ccc(NC(=O)c2cc(-n3cnnc3)ccc2Cl)cc1,–,-5.96% (inactive)
CC(CC(C#N)(c1ccccc1)c1ccccc1)N1CCCCC1 (configuration not stated),–,-6.42% (inactive)
CCC1(C)CC(CCNCc2ccc(N(C)C)cc2)(c2ccc(F)cc2)CCO1 (configuration not stated),–,-1.51% (inactive)
CN(C)C(=O)Oc1ccc(NC(=O)N2CCOCC2)cc1,–,-3.11% (inactive)
CCn1cc(CN2CCCC(C(=O)c3cccc(C(F)(F)F)c3)C2)cn1 (configuration not stated),–,-6.76% (inactive)
Cc1cc(=O)oc2c(C)c(OCC(=O)N3CCN(Cc4ccc5c(c4)OCO5)CC3)ccc12,–,-7.37% (inactive)
C=C(C)C1(CCCC)C(=O)NC(=S)NC1=O,–,0.58% (inactive)
OC(CNC1CCCCC1)c1ccccc1 (configuration not stated),–,-2.72% (inactive)
Cc1cccc(NC(=O)OC2CN3CCC2CC3)c1 (configuration not stated),–,3.5% (inactive)
COc1ccc(-c2nc(CS(=O)CC(=O)N3CCC4(CC3)OCCO4)c(C)o2)cc1 (configuration not stated),–,-28% (inactive)
N#CC1=C(N)Oc2c(c(=O)oc3ccccc23)C1c1ccccc1OC(=O)c1cccs1 (configuration not stated),–,-2.78% (inactive)
c1ccc(Cc2nn3c(Cn4cnc5ccccc54)nnc3s2)cc1,11.9 µM (active),–

Structure (SMILES),Potency,"max response, negative = inhibition"
CCC(=NCc1ccco1)c1c(O)n(Cc2ccccc2)c(=O)[nH]c1=O,–,-18.9% (inactive)
COC(=O)C1=C(c2ccc(OCc3ccccc3)cc2)C[C@@H]2CC[C@H]1N2C(=O)NCc1cccc(F)c1,–,-7.41% (inactive)
c1cc2c(c(NC3=NCCCS3)c1)CCCC2,–,-11.8% (inactive)
O=c1c2ccccc2[nH]c(=S)n1-c1cccc(Cl)c1,–,-18.6% (inactive)
CCOC(=O)c1cccc(C2=C(CNC(=O)c3ccncc3)[C@H]3CC[C@@H](C2)N3Cc2ccccc2)c1,–,-3.52% (inactive)
COCc1cc(OC(=O)N(C)C)nc(-c2ccc(C)c(Cl)c2)n1,–,-4.36% (inactive)
COC(=O)N(c1ccc(OC)cc1)P1(=S)OCCC(C)O1 (configuration not stated),2.67 µM (active),–
CCOc1ccc(-c2cc(C)[n+](CCN(CC)CC)c(-c3ccc(OCC)cc3)c2)cc1,–,-4.15% (inactive)
CN(C)C(=O)Oc1cc(=O)n2c3c(cccc13)CCC2,–,-13.7% (inactive)
COC(=O)C1=C(c2ccc(Cl)c(C(F)(F)F)c2)C[C@@H]2CC[C@H]1N2C(=O)NC(C)C,–,-9.53% (inactive)
CN1CCC(N(C)Cc2cccnc2)CC1,–,-7.61% (inactive)
COc1cccc(N2C(=O)NC(=O)/C(=C\c3ccc([N+](=O)[O-])s3)C2=O)c1,5.32 µM (active),–
O=C(O)COc1ccccc1/C=C1\C(=O)NC(=O)N(CCC2=CCCCC2)C1=O,11.9 µM (active),–
COc1ccc(C(=O)C2CCCN(Cc3ccc(C)s3)C2)cc1OC (configuration not stated),–,-12.4% (inactive)
CCc1nc2ccccc2c(=O)n1-c1cccc(OC)c1,–,-4.27% (inactive)
CCOP(=O)(OCC)C(NC(=O)NC)C(N)=O (configuration not stated),–,0.136% (inactive)
COC(=O)C1=C(c2ccc(-c3ccccc3)c(F)c2)C[C@@H]2CC[C@H]1N2C(=O)NCc1ccc(F)cc1,–,-10.9% (inactive)
Cc1ccnc(-n2c(C)cc(/C=C3\C(=O)NC(=S)N(C)C3=O)c2C)c1,2.38 µM (active),–
O=C1NC(=O)N(Cc2ccco2)C(=O)/C1=C\c1ccc(-c2ccc(F)cc2)o1,0.423 µM (active),–
N=c1ccccn1Cc1ccccc1,–,-5.72% (inactive)
Cc1ccc2c(c1)=C/C(=C\c1c(O)[nH]c(=O)[nH]c1=O)C(=O)N=2,11.9 µM (active),–
CCOC(=O)C1(Cc2ccc(Cl)cc2)CCN(C(C)CCn2cccn2)CC1 (configuration not stated),–,-2.75% (inactive)
CCOC(=O)C(O)(c1ccc(N)c(OC)c1)C(F)(F)F (configuration not stated),–,-1.46% (inactive)

Structure (SMILES),Potency,"max response, negative = inhibition"
OC1/C(=C/c2ccc(C(F)(F)F)cc2)N2CCC1CC2 (configuration not stated),–,3.89% (inactive)
C=CCN1C(=O)NC(=O)/C(=C/c2ccc(OCC(=O)Nc3ccc(C)cc3)cc2)C1=O,8.44 µM (active),–
CN(C)C(=O)Oc1ccc(OCc2cccc[n+]2C)cc1,–,-4.14% (inactive)
Cc1cc(C)c2c(c1)NP(=S)(c1ccccc1)N2 (configuration not stated),–,-17.9% (inactive)
COc1ccccc1OC(=O)c1ccc(C)c(S(=O)(=O)N2CCOCC2)c1,–,-17.4% (inactive)
Cc1ccc(-n2c(C)cc(/C=C3\C(=O)NC(=O)N(C)C3=O)c2C)cc1C,–,-15.6% (inactive)
CC(c1ccccc1)(c1ccccc1)c1ccncc1,–,-1.65% (inactive)
C/C=C/CC1(CC)C(=O)NC(=S)NC1=O,–,-7.94% (inactive)
CC(C)(C)c1ccc(OC(=O)N2CCCCC2)cc1,23.8 µM (active),–
CCOC(=O)C1=C(C)OC(N)=C(C(=O)OC)C12C(=O)Nc1ccc(Br)cc12 (configuration not stated),–,0.0447% (inactive)
CN(C)CC1Oc2ccccc2OC1(O)c1ccccc1 (configuration not stated),5.32 µM (active),–
CC(=O)Nc1ccccc1C(=O)OCC(=O)c1cccc2ccccc12,–,-5.92% (inactive)
C[N+]1(C)CCOC(O)(c2ccc(-c3ccc(C4(O)C[N+](C)(C)CCO4)cc3)cc2)C1 (configuration not stated),–,-17.9% (inactive)
CC(=CCOc1ccc2ccc(=O)oc2c1)C1=CC(=O)C(C)(C)O1,–,-1.51% (inactive)
O=C(NCC1=C(c2ccc3ccccc3c2)C[C@@H]2CC[C@H]1N2Cc1ccco1)c1cccs1,–,-9.52% (inactive)
O=C(CCCn1c(=O)[nH]c2cc(Cl)ccc2c1=O)N1CCC2(CC1)OCCO2,–,-6.33% (inactive)
CCc1cccc2c(C#N)cn(CC(=O)N3CCOCC3)c12,–,-5.32% (inactive)
COc1ccc(CCn2c(O)c(C=NCCCn3ccnc3)c(=O)[nH]c2=O)cc1OC,–,-4.17% (inactive)
COc1cccc(C(c2nnnn2-c2ccc3c(c2)OCCO3)N2CCC3(CC2)C(=O)NCN3c2ccccc2)c1OC (configuration not stated),–,-7.89% (inactive)
CCOC(=O)CNC(=O)N1Cc2cc(N3CCCCC3)ccc2-n2nncc2C1,–,-3.84% (inactive)
CCOC(=O)C1CN(C)CCC1=O (configuration not stated),–,-5.51% (inactive)
CC1=C(C(=O)Nc2ccccc2)SCCO1,–,-5.57% (inactive)
CCCCCCCCCCCCn1ccc(=N)cc1,–,-4.33% (inactive)

Structure (SMILES),Potency,"max response, negative = inhibition"
CCN(CC)C(=O)Oc1ccc(OC(=O)N(CC)CC)cc1,16.8 µM (active),–
Cc1ccc(N(C)C(=O)Oc2cccc3ccc(C)nc23)cc1,–,0.137% (inactive)
CN1CCC(OC(=O)c2cccc(F)c2)CC1,–,-15.3% (inactive)
O=C1NC(=O)N(Cc2ccco2)C(=O)/C1=C\c1cccn1CCOc1ccccc1,15 µM (active),–
CN(C)CC1CCCCC1=O (configuration not stated),–,-3.76% (inactive)
COc1ccc2c(c1)NP(=S)(c1ccccc1)N2 (configuration not stated),3.36 µM (active),–
CCC(=O)c1ccc(OCC(=O)N2CCN(CC(=O)Nc3ccc(C)cc3)CC2)cc1,–,-6.03% (inactive)
COc1ccc(CN2C(=O)NC(=O)/C(=C\c3ccc(OC)c(OC)c3OC)C2=O)cc1,7.52 µM (active),–
CCC(C)(O)C(=O)OC1C(=O)OC2CC3C(C)=CC(=O)C(O)C3(C)C3C4(O)OCC23C1C(C)C4O (configuration not stated),–,-4.99% (inactive)
CCCC[N+]1(C)C2CC(OC(=O)C(CO)c3ccccc3)CC1C1OC12 (configuration not stated),–,-0.372% (inactive)
CC12CCC3C(CCC4CC(=O)CCC43C)C1CC(=NO)C2=O (configuration not stated),–,6.72% (inactive)
COc1ccccc1NC(=O)N1C[C@@H]2C[C@@H](C1)c1cccc(=O)n1C2,–,-7.73% (inactive)
COc1ccccc1C1=NCc2nnc(CSC)n2-c2ccc(Cl)cc21,–,2.66% (inactive)
COc1ccc(-n2nnnc2C(c2cccc3ccccc23)N2CCC(n3c(=O)[nH]c4ccccc43)CC2)cc1 (configuration not stated),–,-4.82% (inactive)
COC(=O)C[C@H]1CC[C@H]2NC[C@@H](O)COC[C@@H]2O1,–,-11.8% (inactive)
CCC(C)n1c(O)c(/C=N/Nc2nc3c(c(=O)n(C)c(=O)n3C)n2C)c(=O)[nH]c1=S (configuration not stated),–,-11.1% (inactive)
O=C(N/N=C/c1c(O)n(Cc2ccccc2)c(=O)[nH]c1=O)c1ccccc1,–,-9.07% (inactive)
O=C(Nc1cccc(OC(=O)N2CCCCC2)c1)N1CCOCC1,–,-15.9% (inactive)
COc1ccc(NC(=O)N2Cc3ccccc3-n3nncc3C2)cc1,–,-7.51% (inactive)
C[C@]12CCCCC1=CC(=O)C1C2CC[C@@]2(C)C1C[C@@H](F)[C@@H]2O (some centres not stated),–,2.07% (inactive)
O=C(O)C1CSC(c2cccnc2)N1 (configuration not stated),–,-10% (inactive)
O=C(NC(c1ccc(Cl)cc1)P(=O)(Oc1ccccc1)Oc1ccccc1)OCc1ccccc1 (configuration not stated),–,0.141% (inactive)
CCC(=O)OC(Cc1ccccc1)(c1ccccc1)C(C)CN(C)C (configuration not stated),–,-11.9% (inactive)
